In all, about 69,000 compounds went through this assay and about 8,600 (12%) showed an effect of 50% or more. This is one part of a sample in which strong results are shown more often than they occur.
Test system: Plasmodium berghei
Test: Screen against P. berghei liver stage (PbLuc), transformed with Luciferase, at 10uM
Format: functional, HepG2
Conditions: tested at 10 uM

| Compound | INHIBITION [%] |
| --- | --- |
| Cn1cc(C2CC(=O)NC23CCN(Cc2ccncc2)CC3)cn1 (configuration not stated) | -16.2 |
| COCCC(=O)N1CCCC(CCC(=O)NCc2cccc(OC)c2)C1 (configuration not stated) | 9.52 |
| Fc1cnc(N2CCc3nnc(COc4ccccn4)n3CC2)nc1 | -58.7 |
| CS(=O)(=O)NCCNC(=O)C1(c2ccc(F)cc2)CC1 | 27.6 |
| O=C(c1ccco1)N1CCN2C[C@H](OCc3cccnc3)C[C@H]2C1 | 12.4 |
| COc1ccnc(N2CCCN(c3nc(C4CC4)ns3)CC2)n1 | 77.6 |
| Cc1nc(C)c(C(=O)N2CCCC2c2nc(O)cc(C(C)C)n2)s1 (configuration not stated) | 13.5 |
| O=C(CNC(=O)c1ccc(Cl)cc1)Nc1nccs1 | 14.5 |
| CCn1[nH]c(C)c2c(C(F)(F)C(F)(F)F)cc(=O)nc1-2 | 50.5 |
| Cn1nc(Cn2ccnc2)c2c1CN(C(=O)c1ccoc1)C2 | 47.4 |
| CCNC(=O)CNC(=O)c1nc(C2CC2)n(-c2ccccc2Cl)n1 | -37.6 |
| CC(C)COCC(NC(=O)c1cc[nH]n1)c1ccco1 (configuration not stated) | 53.8 |
| CCCn1c(SCC(N)=O)nnc1-c1csc2c1CCCC2 | 19.8 |
| CCCn1nc2c(cc1=O)CN(Cc1nc(-c3ccco3)no1)CC2 | 20.8 |
| Cc1noc(CNC(=O)CN(C)c2nc3c(F)cccc3s2)n1 | 47 |
| NC(=O)N1CCCC(C(=O)N2CCN(c3nsc4ccccc34)CC2)C1 (configuration not stated) | 35.8 |
| Cc1ccc(N2CCCN(C(=O)CCC3CCCO3)CC2)nn1 (configuration not stated) | -14.6 |
| CSCCC1c2nc[nH]c2CCN1Cc1ccccc1C#N (configuration not stated) | 40.9 |
| CN(C)c1ccc(NC(=O)c2ccnn2C)nc1 | -62.7 |
| CCOc1ncnc2c1CCN(C(=O)c1cnccn1)CC2 | -103 |
| O=C(NC1CC1)[C@H]1C[C@@H]2CCN(Cc3ccc4c(c3)OCO4)C[C@@H]2O1 | 61.1 |
| Clc1cccc(C(CNCc2cccnc2)N2CCOCC2)c1 (configuration not stated) | 23.2 |
| Clc1cccc(Cl)c1-c1nnc(CNCCn2cccn2)o1 | -48.4 |
| Cn1cnc2cc(CCC(=O)Nc3nc[nH]n3)ccc21 | 39.2 |
| c1nc(N2CCCC(Cn3cncn3)C2)c2ccsc2n1 (configuration not stated) | -17.3 |

| Compound | INHIBITION [%] |
| --- | --- |
| CC(=O)NC1Cc2ccc(S(=O)(=O)NCCNc3ccccn3)cc2C1 (configuration not stated) | -18.8 |
| O=C(Nc1cnccn1)[C@H]1C[C@H]2OCC[C@H]2N(c2ncc(F)cn2)C1 | 60 |
| O=C(CC1CC1)N1CCCC2(CCC(=O)N2CC2CC2)CC1 (configuration not stated) | 6.27 |
| CCOc1nnc(CN(CC)CC(=O)NC(C)C)s1 | 39.9 |
| CS(=O)(=O)N1C[C@H](C(=O)Nc2cccnc2)C[C@H]2OCC[C@H]21 | 30.5 |
| O=C(CC1CC1)N1C[C@@H]2CCN(c3cccnc3)C[C@@H]2C1 | 19.8 |
| CN1C[C@@H](C(=O)NC(C)(C)C)[C@@]2(CCc3ccccc3C(=O)N2)C1 | 16.5 |
| O=c1c(Cc2ccccc2)c(O)ccn1Cc1ccco1 | 34 |
| N#Cc1cccc(S(=O)(=O)N2CCCCC2CCN2CCCC2)c1 (configuration not stated) | 51.3 |
| Cn1ccnc1Sc1ncc(C(=O)N2CCCCC2)cc1Cl | 27.6 |
| O=C(Cn1cccn1)N1CCC(c2nnc(-c3ccsc3)o2)CC1 | 23.55 |
| Nc1cc(C(=O)N2CCC3(CC2)Nc2ccccc2NC3=O)ccn1 | -31.5 |
| COc1ccc(CNCCC(=O)N2CCc3sccc3C2)cc1O | 76.2 |
| COc1ccc(C(=O)N2CCOc3ccncc32)cc1 | 60 |
| CC(C)Nc1nc2c(c(N(C)C)n1)CCN(Cc1nccn1C)CC2 | 21.7 |
| O=C1CC(NS(=O)(=O)c2ccc(Cl)cc2)CN1 (configuration not stated) | 45.5 |
| O=C(c1cc[nH]n1)N(Cc1ccccc1)CC1CCC1 | 72.3 |
| CCn1c(C2CCCNC2)nn(Cc2ccc(C(=O)NC)o2)c1=O (configuration not stated) | 38.5 |
| CCC1CN(c2nnc(C)c(C)c2C#N)CCO1 (configuration not stated) | 17.8 |
| c1cc(CN2CC[C@H]3CO[C@H](CN4CCOCC4)[C@H]3C2)cs1 | 2.59 |
| Cc1cnn(CC2CN(c3nc4ccccc4o3)CCO2)c1 (configuration not stated) | 44.1 |
| Cn1c(CCC(=O)N2CCCC3(CNC(=O)O3)C2)nc2cccnc21 (configuration not stated) | 22.5 |
| CN1CCN(Cc2noc(CCc3nc(-c4ccccc4)no3)n2)CC1 | 74.4 |
| CC(=O)Nc1cccc(CN2CCN(C3=NCC(C)(C)S3)CC2)c1 | 42.1 |
| O=C(C1CCC1)N1C[C@H]2CC[C@@H](C1)N(S(=O)(=O)c1cccnc1)C2 | -70.7 |

| Compound | INHIBITION [%] |
| --- | --- |
| Cc1ccoc1C(=O)NCCOc1ccc(C(F)(F)F)cn1 | 31.7 |
| O=C(O)c1cc(S(=O)(=O)Nc2ccc(F)cc2Cl)cc2c1OCCO2 | 23.5 |
| Cc1nn(C)c(N(C)C)c1CNCc1ccnc(N2CCCC2)c1 | -44.3 |
| COCc1csc(NC(=O)NCc2ccccn2)n1 | -3.99 |
| CC(C)CN1C[C@H]2CCN(Cc3cccnc3)CC[C@H]2S1(=O)=O | 42.1 |
| CNS(=O)(=O)c1ccc(CN2CCN(Cc3ncccc3C)CC2)cc1 | 49.1 |
| Cn1ccnc1CN1CCCN(C(=O)COCC2CC2)CC1 | 13.3 |
| CCN1CC(C(=O)NCCn2cccc2)CCC1=O (configuration not stated) | 44.8 |
| Cc1cccc(-n2c(C)cc(C(=O)N3CCn4c(C)nnc4C3)c2C)c1 | 35.3 |
| CN(CC1CCOC1)S(=O)(=O)c1cccc(C(=O)N2CCOCC2)c1 (configuration not stated) | 1.19 |
| Cc1ccc(C)c(C(C(=O)O)N2CCCN(Cc3ccccn3)CC2)c1 (configuration not stated) | 0.139 |
| COc1ccc(CNc2ncc(-c3cc(C)no3)c(C(C)C)n2)cc1 | -5.71 |
| Cc1nn(C)c(C)c1-c1cncc(C2CCN(S(C)(=O)=O)CC2)n1 | 34.7 |
| COc1c(CNCc2ccc(C(=O)N(C)C(C)C)cc2)c(C)nn1C | 88.5 |
| COC(=O)c1ccc(N(C)C2CCC2)nn1 | 50.1 |
| CC(C)c1ccc(OCCC(=O)N2CCCN(C(N)=O)CC2)cc1 | -4 |
| Cc1cc(C)cc(N2CCN(C(=O)CCN3C[C@H]4CC[C@@H]3C4)CC2=O)c1 | 22.1 |
| Cc1cnc(N2C[C@H]3C[C@H](C(=O)N4CCN(C)CC4)N(C)[C@H]3C2)nc1 | -18.2 |
| NC(=O)C1Cn2ccnc2C2(CCN(C(=O)NC3CCCC3)CC2)O1 (configuration not stated) | 0.453 |
| Cc1cccc(CN2CC[C@@H]3[C@@H]2CCN3C(=O)c2cnoc2C)n1 | -17 |
| O=C(C1CC1)N1C[C@@H](F)[C@@H](OCc2nc3ccccc3o2)C1 | 13.1 |
| CC(C)c1cc(C(=O)N2CCN(Cc3ccsc3)CC2)n[nH]1 | 36.3 |
| Cc1ccc(C(=O)N2CCc3nc4c(C)csc4c(=O)n3CC2)cn1 | 57.5 |
| Cn1c(=O)c2sccc2n(Cc2ccccc2)c1=O | 36.8 |
| CC(C)Cc1nnc2sc(-c3cc(C(C)C)n[nH]3)nn12 | 46.6 |

| Compound | INHIBITION [%] |
| --- | --- |
| CCc1nc(N)sc1C(=O)N1CCCC(CCc2ccccc2C)C1 (configuration not stated) | 55.3 |
| Cc1cnn(CC2CCCN2C(=O)CCc2c(C)noc2C)c1 (configuration not stated) | 17.3 |
| CCN(CC)S(=O)(=O)CC(=O)N1CCc2ccc(Cl)cc21 | 26.8 |
| Cn1c(CN2CCOCC2)nnc1C1CCN(C(=O)C2CCCC2)CC1 | 50.1 |
| NCCC(Cc1ccccc1)c1ccco1 (configuration not stated) | 36.1 |
| COc1ccccc1C1(O)CCCN(C(=O)c2cnc(SC)nc2)C1 (configuration not stated) | 36.9 |
| CC(=O)N1CCO[C@@H]2CN(Cc3cccc(Cl)c3)C[C@@H]2C1 | 39.4 |
| CCn1cc(CN2CCC(CN3CCCCC3)CC2)cc1C#N | 6.88 |
| CCC(=O)N1CCC(c2nc(C)ncc2-c2ccncc2)CC1 | 19.2 |
| O=C(CNCCn1cccn1)NCC1(c2ccccc2)CCC1 | 72.8 |
| c1ccc(COC2CCN(Cc3cc4n(n3)CCCNC4)CC2)nc1 | 37.9 |
| CC(C)NC1CC2(CCNCC2)c2cc(F)ccc21 (configuration not stated) | -33.1 |
| Cc1ccc(C(=O)NC2CCN(C(=O)NCc3ccccn3)CC2)o1 | -4.16 |
| O=C(NCC1CC1)[C@@H]1CC[C@@H]2[C@@H](CCN2Cc2ccc(F)c(F)c2)O1 | 32.2 |
| CC(=O)N1C[C@H]2CC[C@@H](C1)N(Cc1ccc(Cn3cccn3)cc1)C2 | 4.59 |
| O=C([C@@H]1CCCN1c1nccc(Nc2ccccc2)n1)N1CCCCC1 | 78.7 |
| Cc1cccc(CN2CC[C@H]3O[C@H](C(=O)Nc4cnccn4)CC[C@H]32)n1 | 34.3 |
| C[C@H](N)C(=O)N1CCC(c2[nH]ncc2-c2ccccc2)CC1 | -15.65 |
| Cc1nc(Nc2ccccn2)cc(C2CCCN2Cc2ncc[nH]2)n1 (configuration not stated) | 50.1 |
| Cc1cc(CNC(=O)NC(C)c2ccc(N3CCOCC3)cc2)no1 (configuration not stated) | 35.1 |
| CNC(=O)c1ccc(NC(=O)NC(C)CCc2cccn2C)c(C)c1 (configuration not stated) | 23.7 |
| CC(C)c1noc(OCc2cccc(C#N)c2)n1 | 46.1 |
